Bioassay records deposited in PubChem by several laboratories.
In the library only some 12% were active in any assay of this set; here they are far more common.
WT yeast gro inh – growth inhibition of WT yeast, mitochondrial fusion screen. mitochondrial fusion phenotypic screen, WT strain. inhibition, % at 10 µM. 190,000 compounds, 2.1% hits; in the data active means inhibition above about 58%; tested in S. cerevisiae
CHOP inh – CHOP inhibition in unfolded protein response; inhibition, % at 10 µM; CHO-K1 CHOP-promoter luciferase, tunicamycin-induced, 15-18 h; 220,000 compounds, 3.8% hits;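 active means compounds that reduced the stress-induced luciferase reporter signal by more than about 70% of percent inhibition, limit read from the data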;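 further: 0% = tunicamycin plus vehicle and 100% = wells without tunicamycin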
L major viab – Leishmania major promastigote growth inhibition; Leishmania major promastigotes, resazurin fluorescence viability; inhibition, % at 10 µM; 200,000 compounds, 9% hits; AID 1063; in the data active means inhibition above about 50%;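 further: promastigotes grown with compound for 44 hours at 28 °C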
Arbovirus inh – antivirals against arbovirus infection | arbovirus infection cell-based antiviral screen | inhibition, % at 10 µM | 200,000 compounds, 0.37% hits; in the data active means inhibition above about 30%
L major 1uM – blocks Leishmania major promastigote growth at 1 uM, repeat screen; shares compounds with L major viab; L. major promastigote growth, resazurin fluorescence, 48 h; inhibition, % at 1 µM; 1,100 compounds, 13% hits; AID 1258;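 active means inhibition above about 50% in both repeat tests, limit read from the data; inconclusive means one repeat under the set limit, the other over it; inactive means both repeats under the set limit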
Active calls of the source: *; ? = inconclusive; / = not tested or not shown.

SMILES	WT yeast gro inh	CHOP inh	L major viab	Arbovirus inh	L major 1uM
Clc1ccc2nnnc(-c3ccccc3)c2c1	-12	38	86*	-36	4
O=C(Oc1ccc(Cl)c2cccnc12)c1cccc([N+](=O)[O-])c1	13	50	99*	-3	1
COc1cccc(CNC(=O)c2ccc(S(=O)(=O)N3CCCC3)cc2)c1	-44	7	1	-1	/
COc1ccc(O)c(C(=O)c2cnn(-c3ccccn3)c2)c1	4	4	15	-4	/
CCC(=O)Nc1nc2ccc(NC(C)=O)cc2s1	1	21	2	-2	/
Cc1cc(C)c2c(c1)-c1cc(C)nn1C(c1ccc3c(c1)OCO3)N2 (centres undefined)	40	68	99*	2	76*
Cc1ccccc1N1C(S)=C(C#N)C(=O)NC12CCCCC2	4	-3	51*	-4	-20
O=c1c(C=NCCN2CCNCC2)c(-c2ccccc2)[nH]n1-c1ccc([N+](=O)[O-])cc1	0	-24	101*	-15	28
O=C(CCN1CCN(c2ccccc2F)CC1)Nc1ccccc1F	12	-14	9	-9	/
O=C(CCc1c[nH]c2ccccc12)NCC1COc2ccccc2O1 (centres undefined)	-7	-1	12	-3	/
NC(=O)Oc1cccc(OC(N)=O)c1	/	-1	/	/	/
CCC(C)[C@H](NC(=O)Nc1ccc(C)cc1C)C(=O)O (some centres undefined)	/	22	/	/	/
Cn1c(SCC(=O)O)nnc1-c1ccc(NC(=O)c2ccc(Cl)c(Cl)c2)cc1	/	0	/	/	/
Cn1c(Cc2ccccc2)nnc1SCc1ccc(C(=O)O)cc1	-5	-20	0	0	/
Cc1ccc(N(C(=O)C2CCCC2)C2C=CS(=O)(=O)C2)cc1C (centres undefined)	-4	3	56*	-1	-9
CN1C(=O)c2ccc(NC(=O)CCS(=O)(=O)c3ccccc3)cc2C1=O	-5	-5	-4	-2	/
C=CCN1C(=O)C(CC(=O)Nc2ccccc2)S/C1=N/c1nccs1 (centres undefined)	/	19	/	/	/
Cc1ccc(S(=O)(=O)N/N=c2\oc3ccccc3cc2C(=O)Nc2cccc(C)c2)cc1	-17	24	71*	-2	-17
CCOC(=O)c1cc2oc(C(c3nnnn3C3CCCCC3)N3CCOCC3)cc2[nH]1 (centres undefined)	6	-8	82*	12	3
C=C1C(C(=O)Nc2cccc(OC)c2)C1C(=O)Nc1cccc(OC)c1 (centres undefined)	-7	28	11	2	/
Cc1nn(-c2ccccc2)c(C)c1/C=N/NC(=O)c1cc(-c2cccc3ccccc23)n[nH]1	36	52	31	-4	/
O=C(CSc1nc2scc(-c3ccccc3)c2c(=O)[nH]1)NC1CCCCC1	-7	9	55*	-5	3
Cc1cc2ncn(CC3CC3(Cl)Cl)c2cc1C (centres undefined)	21	58	9	-13	/
O=[N+]([O-])c1ccc2c(c1)C(N1CCOCC1)/C(=C/COc1ccc3ccccc3c1Br)O2 (centres undefined)	27	48	97*	11	-1
COc1ccccc1N1CCN(C(=O)c2oc3ccc(F)cc3c2C)CC1	57	23	1	0	/
SMILES	WT yeast gro inh	CHOP inh	L major viab	Arbovirus inh	L major 1uM
CC(C)C(=O)Nc1ccc([N+](=O)[O-])cc1Br	-6	7	-5	-9	/
CC(=O)Oc1ccccc1-n1c(C)nc(=O)c(-c2ccccc2)c1C	/	7	/	/	/
CCOC(=O)C1CCN(C(=O)C(=O)N2CCC(C(=O)OCC)CC2)CC1	-3	-14	-2	2	/
CCCn1c(CN(C)Cc2ccccc2)nc2c1c(=O)n(C)c(=O)n2C	-4	25	-6	0	/
O=[N+]([O-])c1ccc(N2CCN(C(=S)NCc3ccc(Cl)cc3)CC2)cc1	36	69	68*	10	-12
COc1ccccc1NC(=O)Nc1nc(-c2cccnc2)nc2ccccc12	/	-5	/	/	/
CC(C)C1Oc2ccccc2N(CC(=O)N(Cc2ccncc2)Cc2ccco2)C1=O (centres undefined)	0	1	-2	-5	/
Cc1ccc(-c2c[n+](Cc3cccc(Cl)c3)c3n2CCC3)cc1	/	-23	/	/	/
COc1ccc(N(C(=O)COc2cccc(C)c2)S(=O)(=O)c2ccc(C)cc2)cc1	8	30	52*	1	-12
Clc1ccc2[nH]cc(-c3nnnn3-c3ccc4ccccc4c3)c2c1	8	59	99*	-11	86*
COc1ccc(C(=O)CCN2CCN(c3ccccc3F)CC2)cc1	2	-26	79*	-31	1
Cc1cc(C(=O)NCc2ccc(F)cc2)n(-c2ccccc2)n1	/	9	/	/	/
Cc1oc(-c2cccs2)nc1CN1CCN(CC(C)C)C(CCO)C1 (centres undefined)	14	20	2	-5	/
COc1ccc(NS(=O)(=O)c2cc(C)ccc2NC(=O)c2cc(C)oc2C)cc1	-6	/	52*	-17	19
C=CCc1c(C)nc2c(OC)cccc2c1Cl	25	1	1	-9	/
CC(OC(=O)CCc1nc2ccccc2c(=O)[nH]1)C(=O)c1ccc(C(C)(C)C)cc1 (centres undefined)	20	92*	54*	3	-1
COc1ccc(-n2cc(-c3ccc(OC(F)F)cc3)[n+]3c2CCCCC3)cc1	23	11	99*	0	-12
COc1c(/C=N/NC(N)=S)c(C)nn1-c1ccccc1	4	-17	58*	-1	-6
Cc1sc2nc(CN(Cc3cccs3)C(=O)NC3CCCCC3)[nH]c(=O)c2c1C	66*	61	53*	-14	2
c1ccc(C(c2ccccc2)c2nc(-c3cccnc3)no2)cc1	86*	56	68*	-2	-10
CC(C)S(=O)(=O)c1cnc(-c2ccccn2)nc1N	/	-11	/	/	/
CC(C)CSc1nc2c(=O)[nH][nH]c(=O)c2n1Cc1ccccc1	3	-3	-9	4	/
O=C(COc1cc(Cl)c(Cl)cc1Cl)Nn1cnnc1	3	10	-7	0	/
COc1ccc(NC2=C3CC(C)CC=C3N(c3ccc(OC)cc3)C2=O)cc1 (centres undefined)	1	35	-1	-1	/
COc1ccccc1CN=c1c([N+](=O)[O-])nn(-c2ccc3c(c2)OCCO3)n1O	10	28	98*	-24	14
SMILES	WT yeast gro inh	CHOP inh	L major viab	Arbovirus inh	L major 1uM
CCCc1nc2c(=O)n(C)c(=O)nc-2n(C)n1	64*	104*	101*	-21	94*
Cc1cc(C)c2ccc3c(C)c(C)nc3c2[nH]1	48	22	56*	-12	40
CCOC(=O)C(C)CC(C)C(=O)N1CCOCCOCCN(C(=O)C(C)CC(C)C(=O)OCC)CCOCC1 (centres undefined)	24	-1	-5	16	/
c1ccc(-c2nc(-c3cccs3)[nH]c2-c2ccccc2)cc1	4	74*	53*	-8	8
Cc1ccccc1-n1sc2cc(F)ccc2c1=O	96	30	80*	-25	-21
Cc1csc(NC(=O)CSc2nnc(-c3ccc(S(=O)(=O)N4CCCC4)cc3)o2)n1	-2	12	99*	-6	-3
COCCN(Cc1ccco1)C(=O)Cn1ncc2c(=O)oc3ccccc3c21	/	-16	/	/	/
c1ccc(-n2nnnc2-c2cnc(-c3cccnc3)nc2-c2cccs2)cc1	29	9	95*	-11	-13
CC(C)OC(=O)c1cccc(C(=O)OCc2ccco2)n1	-17	-73	50*	-7	9
